A selection: hits, their analogues and other compounds. The true share with any hit is near 2.9%.
MEKK2mut PB1 HTS: signal of MEK5 binding to mutant human MEKK2 PB1 domain | bead flow cytometry, Alexa488-MEK5 binding to MEKK2 mutant | percent response, % at 10 µM | 290,000 tested, 0.35% active; in the data active means percent response above about 24%, passing the limit was not always enough
CRFBP-R2 block: blocks CRF-induced signaling of the CRF-BP/CRF-R2 complex | inhibition, % at 11.8 µM | 350,000 tested, 0.59% active | AID 588475 | HEK293 CRF-R2/CRF-BP, CRF-induced calcium fluorescence;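 active means inhibition of the ligand-induced calcium signal above about 50% at the single tested concentration, limit read from the data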
CRFBP-R2 agonist: CRF-BP/CRF-R2 complex agonism. 350,000 tested, 0.46% active. HEK293 CRF-R2/CRF-BP, calcium dye fluorescence (FLIPR); percent of saturating CRF peptide response. activation, % at 13.2 µM;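 active means activation of at least 50%, plus an integration ratio under a set limit after plate pattern correction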
MEKK2 WT-MEK5: raises or lowers MEK5 binding to wildtype human MEKK2 PB1 domain; Q9Y2U5; bead flow cytometry, Alexa488-MEK5 binding to MEKK2 WT; actives lie on both sides; binding response (% of control), % at 10 µM; 290,000 tested, 1.1% active; AID 1531; in the data active means binding response below about 67% or above about 130%
ABCB6 inh 2: blocks the human ABCB6 transporter. 360,000 tested, 0.19% active. fluorescence ratio to DMSO, % at 10 µM. K562-ABCB6 porphyrin accumulation, flow cytometry, 1 h; hits give low values. Q9NP58. AID 602162;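 active means fluorescence ratio to DMSO below 75%, the collection mean minus 3 SD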;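 further: signal is porphyrin accumulated inside mitochondria; lower ratio means ABCB6 inhibition with less porphyrin fluorescence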
MEKK3 PB1 HTS: modulators (inhibitors or enhancers) of MEK5 binding to human MEKK3 PB1 domain | Q99759 | bead-based flow cytometry, Alexa488-MEK5 binding to MEKK3; actives lie on both sides; 0 = blocked by unlabeled MEK5, 100 = vehicle | binding response (% of control), % at 10 µM | 290,000 tested, 1.4% active;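 active means binding response more than 3 SD above or below the average of its plate-row segment, actives on both sides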;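 further: Alexa488 bead fluorescence after subtracting the streptavidin-only scavenger bead signal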
Target sequence (Q99759 whole entry, looked up, the tested form may be a part): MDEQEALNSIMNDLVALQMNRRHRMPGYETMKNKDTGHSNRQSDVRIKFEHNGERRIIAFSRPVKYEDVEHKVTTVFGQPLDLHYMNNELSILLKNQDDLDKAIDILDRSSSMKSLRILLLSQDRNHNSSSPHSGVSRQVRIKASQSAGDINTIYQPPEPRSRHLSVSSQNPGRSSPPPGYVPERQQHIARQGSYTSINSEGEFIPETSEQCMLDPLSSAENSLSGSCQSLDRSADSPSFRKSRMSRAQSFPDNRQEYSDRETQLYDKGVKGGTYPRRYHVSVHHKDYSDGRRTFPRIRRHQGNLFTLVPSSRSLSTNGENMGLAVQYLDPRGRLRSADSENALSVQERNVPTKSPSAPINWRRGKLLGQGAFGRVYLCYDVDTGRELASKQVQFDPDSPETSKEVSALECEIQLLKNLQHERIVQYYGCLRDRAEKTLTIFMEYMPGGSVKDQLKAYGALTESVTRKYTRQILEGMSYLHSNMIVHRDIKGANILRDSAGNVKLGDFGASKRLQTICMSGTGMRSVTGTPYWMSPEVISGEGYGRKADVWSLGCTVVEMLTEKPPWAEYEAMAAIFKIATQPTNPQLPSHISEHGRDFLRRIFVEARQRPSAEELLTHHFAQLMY
Large screens that a line does not name were inactive.

O=[N+]([O-])c1cccc(-c2cn3nc(-c4ccccc4)c(-c4ccccc4)nc3n2)c1	none
COc1cc(C(=O)Nc2ccc(S(=O)(=O)Nc3cnc4ccccc4n3)cc2)cc(OC)c1OC	none
O=C(NNC(=S)NCc1ccccc1)c1ccccc1OC(F)F	none
CCOC(=O)c1sc(NC(=S)NC(=O)c2cccc(OC)c2)nc1C	CRFBP-R2 agonist 58
COc1ccc(-c2nn(-c3ccccc3C)cc2CNCc2cccnc2)cc1F	CRFBP-R2 block 73
Clc1ccc(-c2nnc(CSc3nnc(-c4cccs4)o3)o2)cc1	CRFBP-R2 block 54
COc1cc2ccccc2cc1C(=O)N/N=C/c1ccc2c(c1)OCO2	CRFBP-R2 block 53
COCCn1c(C)cc(C(=O)COC(=O)C23CC4CC(CC(O)(C4)C2)C3)c1C	ABCB6 inh 2 2.0
O=C1N/C(=N\S(=O)(=O)Cc2ccccc2)S/C1=C/c1cc([N+](=O)[O-])ccc1O	CRFBP-R2 agonist 104
CCC(C)N(C(=O)CSc1nc2ccc(OC)cc2[nH]1)C1CCS(=O)(=O)C1 (stereo not drawn)	none (no result: MEKK2mut PB1 HTS, MEKK2 WT-MEK5, MEKK3 PB1 HTS)
CC(NS(=O)(=O)c1ccc2c(c1)C(=O)c1cc(S(=O)(=O)NC(C)C(=O)O)ccc1-2)C(=O)O (stereo not drawn)	none
COc1ccc(Cl)cc1NC(=O)C/C(C)=N/NC(=O)c1ccccc1[N+](=O)[O-]	none
Cc1ccc(C)c(S(=O)(=O)C(C#N)c2nc3ccccc3nc2N2CCOCC2)c1 (stereo not drawn)	CRFBP-R2 block 62.5
CCOc1ccc(N/C(SCc2cccc([N+](=O)[O-])c2)=C(/C#N)C(N)=O)cc1	none
O=C(CSc1ccc(-c2nc3ccccc3[nH]2)cn1)Nc1ccc(S(=O)(=O)N2CCCC2)cc1	none
Cc1cc(C)n2nc(CC(=O)NNC(=O)c3ccccc3Cl)nc2n1	CRFBP-R2 block 103
O=C(NC1CCCCC1)c1cccc2c1C(=O)c1ccc(N3CCC(Cc4ccccc4)CC3)cc1S2(=O)=O	CRFBP-R2 agonist 58 (no result: MEKK2mut PB1 HTS, MEKK2 WT-MEK5, MEKK3 PB1 HTS)
CCC1(CC)C(=O)NC(=O)NC1=S	none (no result: MEKK2mut PB1 HTS, MEKK2 WT-MEK5, MEKK3 PB1 HTS)
O=C1c2ccccc2-c2onc3ccc(N4CCCC4)c1c23	CRFBP-R2 agonist 83.2
CCOc1ccc(S(=O)(=O)N2CCCC(C(=O)NCC3CCCO3)C2)cc1Cl (stereo not drawn)	none (no result: MEKK2mut PB1 HTS, MEKK2 WT-MEK5, MEKK3 PB1 HTS)
CC(C)Cc1ccc(C(C)C(=O)Nc2cccnc2)cc1 (stereo not drawn)	CRFBP-R2 agonist 62.3
COc1ccc(-c2cn3ccccc3n2)cc1[N+](=O)[O-]	none
CN1CCN(/N=C/c2nc(-c3cccc([N+](=O)[O-])c3)n3ccccc23)CC1	CRFBP-R2 agonist 94
O=C(CCCn1ncn2c(cc3occc32)c1=O)NCc1cccc(Cl)c1	none
CC(=O)Nc1ccc(OS(=O)(=O)c2ccc(C(C)(C)C)cc2)cc1	none (no result: CRFBP-R2 block, CRFBP-R2 agonist, ABCB6 inh 2)
COc1cc(CNc2ccccc2SC)cc(OC)c1OC	CRFBP-R2 block 73
CCN1C(c2ccccc2)C(C)C(=O)C(C)C1c1ccccc1 (stereo not drawn)	CRFBP-R2 block 57
CCC(C)c1ccc(C(C)NC(=S)NCc2ccc(F)cc2)cc1 (stereo not drawn)	none
C#CCN(C[C@H]1[C@H](OC(=O)Nc2c(C)noc2C)[C@H](OC(=O)Nc2c(C)noc2C)C[C@H]2C(=O)N(c3ccccc3)C(=O)[C@@H]12)S(=O)(=O)c1ccc(C)cc1	none (no result: MEKK2mut PB1 HTS, MEKK2 WT-MEK5, MEKK3 PB1 HTS)
COc1ccc(-c2nnc(SCC(=O)N3CCN(c4ccccc4)CC3)o2)cc1OC	none
OCC[n+]1ccc(/C=C/c2c[nH]c3ccccc23)cc1	CRFBP-R2 agonist 118.9
COC(=O)Nc1ccc(S(=O)(=O)NC2CCCCC2)cc1	none
O=C(C/C=N\OCc1ccc([N+](=O)[O-])cc1)Nc1ccc(Br)cc1	CRFBP-R2 block 84
CS(=O)(=O)c1ccc(C(=O)CN2C(=O)NC3(CCCc4ccccc43)C2=O)cc1 (stereo not drawn)	CRFBP-R2 block 53 (no result: MEKK2mut PB1 HTS, MEKK2 WT-MEK5, MEKK3 PB1 HTS)
CCc1ccc(CCC(=O)Nc2ncc(Cc3ccccc3Cl)s2)o1	MEKK3 PB1 HTS 163
Cn1c(/C(C#N)=C(\O)c2cccc(F)c2)nc2ccccc21	none
CCOC(=O)N1CCN(C(=O)CSc2nnc(-c3ccc(C(C)(C)C)cc3)o2)CC1	CRFBP-R2 block 89
Cc1ccc2nc(Cl)c(/C=C/C(=O)c3ccco3)cc2c1	CRFBP-R2 block 101
CC1(C(=O)Nc2cnc3ccccc3c2)CCN1CCOc1ccccc1 (stereo not drawn)	none (no result: MEKK2mut PB1 HTS, CRFBP-R2 block, CRFBP-R2 agonist, MEKK2 WT-MEK5, MEKK3 PB1 HTS)
C[C@H](NC(=O)c1ccco1)C(=O)NC1CCCCCC1	none (no result: MEKK2mut PB1 HTS, MEKK2 WT-MEK5, MEKK3 PB1 HTS)
Cc1ccc(S(=O)(=O)N(C)CC(=O)NCc2ccncc2)cc1	none
